The target of one test is MUC20. The test is described as follows: pooled miR-30 sensor sort-seq; sequence = guide strand. The settings on record: shRNA.
Take TTTACTGAAACACAGAACATGT: the sensor-assay potency score (higher = more potent) is -0.607. The sequence TCTGTGGTCGGCCTCGTCCGGG displayed a sensor-assay potency score (higher = more potent) of -1.58. Still for that read-out and setting: to TTAATAACCTCGATGTTTGTGA belongs -0.0395.

Sequence TTCATCGTGGTCTTCGCTGAGG had a sensor-assay potency score (higher = more potent) of -0.448. With TTGGTGTCTCAACAGAGAGGGC, the sensor-assay potency score (higher = more potent) was -0.842. Sequence TAACTTGGTGTCTCAACAGAGA showed a sensor-assay potency score (higher = more potent) of -0.859. Take TTCGCTGAGGTTGTGATCTTGG: the sensor-assay potency score (higher = more potent) was 0.418. The same measure, in the same setting: with TTGTGAGTGTCTTTGCCTCTTC the figure was -0.403. Same read-out and setting: with TGAAACACAGAACATGTGCCAA the figure was -0.681; with TTCACCTGCACTCACGTCTGTG, -1; with TACTGAAACACAGAACATGTGC, 0.46.

The next test concerns the target MUC4. The test is described as above. The settings on record: shRNA.
TTGAAGAATCCTGACAGCCTTC showed a sensor-assay potency score (higher = more potent) of -0.37. Same read-out and setting: to TTCACCATAGAACGTCTCGTAT belongs -0.617.

In turn, TTCAGGAAATAGGAGAACCTGG showed a sensor-assay potency score (higher = more potent) of -1.36. On the same count and under the same terms, with TTGTCTGTGAAGTAGAGGGAAT the figure was -1.17; with TTGAAGGTGTAACTGACACCAT, 0.0208.

Take TTTTTACTGACTTCCCTCGTGT: the sensor-assay potency score (higher = more potent) came to 0.677. On the same count and under the same terms, to TAGTCTTGTCTTGATTCCCAGT belongs -0.823.

(Values after the OligoGym collection.)
Note: reference of the scale not given here.
